Measurements from PubChem BioAssay AID489025 (Southern Research Specialized Biocontainment Screening …, 2010).
Hit rate of the full screen: of about 2,300 compounds, about 790 (34%) were called active. This is one part of the list. Potency and affinity values are given separately. Values without a mark were called inactive. No rule for the calls is given here.

Assay: THP-1 cell cytotoxicity, dose response, cytotoxicity control for non-replicating M. tuberculosis project (AID 489025)
Settings: THP-1 cell viability; series mostly up to 40 µM; viability: at the top concentration

SMILES | viability [%]
COc1cccc(/C=N/N2C(=O)CSC2=S)c1O | 112
CCCC(C)C(=O)Nc1ccc(Cl)cn1 (configuration not stated) | 114
O=[N+]([O-])c1ccc(N2CCCCCC2)c2nonc12 | 112
CC1CCCN(CCC(=O)c2ccc(Br)cc2)C1 (configuration not stated) | 98.7
C/C(=N\Nc1cccc2cccnc12)c1ccccn1 | 79.8
CC(OC(=O)c1ccc2c(=O)n3c(nc2c1)CCCCC3)C(=O)Nc1ccc(Cl)cn1 (configuration not stated) | 80.8
CCOC(=O)c1cc(-c2csc(COc3ccccc3)n2)on1 | 95.9
O=C(N/N=C/c1cn[nH]c1-c1ccccc1)c1ccco1 | 96.9
COc1cc(Cl)cc(/C=N/NC(N)=O)c1O | 103
Cn1cccc1/C=N/NC(=O)c1ccco1 | 102
Cc1occc1C(=O)N/N=C/c1ccc[nH]1 | 82.8
O=C(OCc1ccc([N+](=O)[O-])cc1)c1cc2ccccc2oc1=O | 96.3
Cc1cccc(NC(=O)c2cc3ccccc3oc2=O)c1 | 87.6
Cc1cc(C)n(-c2ccc(C(=O)OCC(=O)Nc3cc(Cl)ccc3[N+](=O)[O-])cc2)n1 | 104
COc1ccccc1/C=C/C=N/NC(=O)c1ccncc1 | 75.8
COc1ccc(OC(=O)C2CC(=O)N(c3ccc(C)cc3)C2)cc1 (configuration not stated) | 108
O=C(COC(=O)c1cccs1)NCCC1=CCCCC1 | 96.1
CCCCN(C)C(=O)c1cc2cc3ccc(OC)cc3nc2s1 | 85.8
CN(CC(=O)Nc1ccc(C#N)cc1)Cc1ccc(Cl)c(Cl)c1 | 102
Cc1ccnc(NC(=O)COc2ccc3c(c2)CCC3)c1 | 107
Cc1cccnc1NC(=O)COc1ccc2oc3c(c2c1)CCCC3 | 79.2
O=C(O)COc1ccc2occ(C(=O)c3ccccc3)c2c1 | 118
Cc1onc(-c2ccccc2)c1C(=O)Nc1nnc(COc2ccc(Cl)cc2)s1 | 102
CC(/C=C/c1ccco1)=N/NC(=O)c1ccc(C)nc1 | 94.9
CC(=O)N1N=C(c2ccccc2)OC1c1ccc([N+](=O)[O-])s1 (configuration not stated) | 99.8

SMILES | viability [%]
O=C(N/N=C/c1ccc([N+](=O)[O-])s1)c1ccncc1 | 102
O=C(N/N=C\c1ccco1)c1cncc(Br)c1 | 108
CNC(=S)N1CCN(c2c(F)cc3c(=O)c(C(=O)O)cn(C4CC4)c3c2OC)CC1C (configuration not stated) | 110
O=C(Oc1ccc(F)cc1)c1ccc2c(=O)n3c(nc2c1)CCC3 | 106
CCN(CC)C(=O)c1sc2nc(-c3ccccc3)ccc2c1N | 72.4
O=C(Nc1ccc(Br)cc1)c1cc([N+](=O)[O-])cc([N+](=O)[O-])c1 | 92
Cc1ccc(C(=O)CCNc2ccc(F)c(Cl)c2)o1 | 116
CCCCSc1nnc(-c2ccc(C)cc2)o1 | 108
CC1=NN(c2ccc(C(=O)O)cc2)C(=O)/C1=C\c1ccc(OC(=O)c2cccs2)cc1 | 112
O=C(N/N=C/c1cccs1)c1cncc(Br)c1 | 101
O=C(N/N=C/c1ccc(Br)s1)c1ccncc1 | 112
Cc1ccc(C(=O)N/N=C\c2ccc[nH]2)cn1 | 97.8
Cc1ccc(/C=N/NC(=O)c2ccncc2)s1 | 114
COc1ccc(C(=O)COC(=O)c2ccc([N+](=O)[O-])s2)cc1OC | 98.1
CCC(=O)N/N=C/c1ccc(-c2ccc(Cl)cc2)o1 | 103
Cc1ccc(NC(=O)CC2SC3=NCCCN3C2=O)c(C)c1 (configuration not stated) | 86.8
CCC1CCC(c2nnc(-c3ccc([N+](=O)[O-])cc3)o2)CC1 (configuration not stated) | 110
Nc1ccc(Br)c2cccnc12 | 110
CCC(C)n1c(=S)[nH]c2ccccc2c1=O (configuration not stated) | 90.4
O=C(N/N=C/c1ccc(Br)s1)c1cccnc1 | 112
CC(C)(C)OC(=O)N/N=C\c1ccc([N+](=O)[O-])s1 | 113
COc1cc(/C=C2/C(=O)NN(c3cccc(F)c3)C2=O)ccc1OC(=O)c1ccco1 | 111
CCOc1ccc(Nc2ccc([N+](=O)[O-])c3nonc23)cc1 | 83.1
CS/C(Nc1cc(Cl)ccc1Cl)=C(/C#N)C(=O)c1ccco1 | 72.6
Cc1ccc(NC(=O)C(=O)NNC(=O)c2ccccc2C)cc1Cl | 86.4

SMILES | viability [%]
CCOC(=O)N1CCN(c2cc(C)c([N+](=O)[O-])cc2F)CC1 | 92.8
Cc1ccc(CN2CC(C(=O)OCc3ccccc3Cl)CC2=O)cc1 (configuration not stated) | 121
Cc1cccc(C)c1NC(=O)c1sc(N)nc1-c1ccccc1 | 100
Cc1ccc2cc(/C=N/NC(=O)[C@H](C)NC(=O)OC(C)(C)C)c(Cl)nc2c1 | 84.4
Cc1ccc(NC(=O)c2noc(C(C)C)c2[N+](=O)[O-])cc1 | 99.2
O=C(N/N=C/c1cccc(F)c1)c1c(O)c2ccccc2[nH]c1=O | 80.8
CC(=O)Oc1ccc(/C=C2\N=C(C3CCCCC3)OC2=O)cc1 | 106
COc1cc(N=c2ssnc2Cl)cc(OC)c1OC | 85.6
O=C(CCSc1nnc(-c2ccncc2)o1)Nc1cccc(Cl)c1 | 82.2
CCn1ccc(C(=O)Nc2cccc(Cl)c2)n1 | 99.6
CCN1CCN(Cc2cc(C(C)(C)C)c(O)c(C(C)(C)C)c2)CC1 | 107
CCCCOC(=O)Cn1c(-c2ccccc2)nc2ccccc2c1=O | 107
CC(=O)Nc1cccc(-c2nc3ccccc3c(=O)o2)c1 | 93
O=C(Nc1ccccn1)c1ccc(C(=O)c2ccccc2)cc1 | 86.9
CCCOC(=O)c1ccc(NC(=O)c2ccc(Br)o2)cc1 | 70.8
O=C(Nc1cccnc1)c1ccc(-c2ccc(Cl)cc2)o1 | 78
CC(C)(C)c1ccc(OCCC(=O)OCC(=O)NC2CC2)cc1 | 97.6
O=C(NC1CCOc2ccccc21)c1ccc(Cl)nc1 (configuration not stated) | 104
Cc1ccccc1-n1nnc2c(=O)oc3ccccc3c21 | 117
NC(=O)C1CCN(C2CC(=O)NC2=O)CC1 (configuration not stated) | 125
O=C(c1cc2ccccc2o1)c1nc2c(n1O)CCCCC2 | 101
O=C(Nc1ncc(Cc2ccccc2)s1)C1=NCCN1 | 101
CCOC(=O)Cc1cc(=O)n2[nH]cc(-c3ccc(Cl)cc3)c2n1 | 87.2
CCOC(=O)C1(O)CC(C)=NN1C(=O)c1cccc(Br)c1 (configuration not stated) | 88.5
CCOC(=O)c1c(C)nc2c3ccccc3ccn12 | 113

SMILES | viability [%]
CCOC(=O)Cc1ccc(NCc2ccc(Cl)cc2)cc1 | 82.2
O=C1CC(N2CCN(c3ccccc3)CC2)C(=O)N1CCc1ccccc1 (configuration not stated) | 97.6
CCOc1ccc(NC(=O)COC(=O)C2(C)CC2(Cl)Cl)c([N+](=O)[O-])c1 (configuration not stated) | 94.1
Cc1ccc(Sc2ncccc2N)cc1 | 104
O=C(NCCCN1CCOCC1)c1ccc(CSc2ccc(Cl)cc2)cc1 | 71.3
Cc1ccc2oc(=O)c3cc(C(=O)NCCCN4CCCCCC4)sc3c2c1 | 80.9
CC(=O)N1CCC(=NNC(=O)c2cccs2)CC1 | 112
Cc1cccc(CSc2nnc(-c3ccco3)o2)c1 | 94.8
C#CCSc1nnc(-c2ccc(O)cc2)o1 | 112
C#CCSc1nnc(-c2ccc([N+](=O)[O-])cc2)o1 | 92.9
CCOc1ccc(CC(=O)N2N=C(C)CC2(O)C(F)(F)F)cc1 (configuration not stated) | 103
O=C(CNC1CCCC1)Nc1ccc(N2CCCCCC2)cc1 | 91.9
N#Cc1ccc(N=c2ssnc2Cl)cc1 | 112
COc1cc(N=c2ssnc2Cl)cc(OC)c1 | 117
CC(=O)Nc1ccc(NC(=O)[C@@H]2CCCC[C@@H]2C(=O)O)cc1 | 85.2
CC(C)N=C1SC(CC(=O)Nc2ccccc2)C(=O)N1C(C)C (configuration not stated) | 85.1
CC(C)(C)c1ccc(C(=O)N2CCCC2)s1 | 90.3
CC1(C)OC(c2ccccc2)=C/C(=C\C=N\NC(=O)c2ccncc2)O1 | 75.6
Cc1ccc(NC(=O)CCSc2nnc(-c3ccco3)o2)cc1 | 104
O=C1/C(=C/c2ccco2)CCC1C1CCCC1 (configuration not stated) | 98
COc1ccc(CC(=O)Nc2nccs2)cc1OC | 105
O=C(Oc1ccc(/C=N/O)cc1)c1ccccc1Cl | 115
N/C(=N\OC(=O)c1cccc2ccccc12)c1cccnc1 | 121
O=C(Nc1nc2ccccc2[nH]1)c1cccc([N+](=O)[O-])c1 | 106
O=[N+]([O-])c1ccc2nc(SCc3cn4ccccc4n3)[nH]c2c1 | 123

SMILES | viability [%]
Cc1ccc(-c2nnc(Cc3ccc([N+](=O)[O-])cc3)o2)cc1 | 95.5
N/N=C(/Cc1nc2ccccc2[nH]1)c1ccc([N+](=O)[O-])cc1 | 104
Cc1ccc2cc3c(nc2c1)OCC3 | 108
Fc1ccc(N2CCN(Cc3nnc(-c4ccccc4)o3)CC2)cc1 | 105
O=C1CCCCC1Sc1nnc(-c2ccc3c(c2)OCO3)o1 (configuration not stated) | 107
O=C(COC(=O)c1ccccc1Cl)NCCC1=CCCCC1 | 93.1
Cc1ccc2c(C)ccc(O)c2n1 | 123
CN1C(=O)CC(N2CCC(c3nc4ccccc4s3)CC2)C1=O (configuration not stated) | 97.2
FC(F)(F)c1ccc(NCCc2ccccc2)nc1 | 98
CN(C)/C=C1/C(=O)N(c2ccc([N+](=O)[O-])cc2)N=C1c1ccccc1 | 101
Cc1cc(C)n2nc(N)c(N=Nc3ccccc3)c2n1 | 95.3
S=C1CN=C(c2ccccc2)c2cc(Cl)ccc2N1 | 90.6
CC(C)c1ccc(N2C(=O)CC(Sc3ncn[nH]3)C2=O)cc1 (configuration not stated) | 98.1
CCOC(=O)COn1c2c(c3c4no[n+]([O-])c4ccc31)CCCC2 | 123
CN(C)CCNc1c2c(c(C#N)c3nc4ccccc4n13)CCCC2 | 99.4
CC1=NN(c2ccccc2)C(=O)C1C(=O)c1ccccc1 (configuration not stated) | 76.9
Oc1ccccc1CN1CCCC(N2CCN(c3cccc(C(F)(F)F)c3)CC2)C1 (configuration not stated) | 73.8
N=C1/C(=C/c2ccc(OC(=O)c3ccco3)cc2)C(=O)N=C2SC=CN12 | 108
CCc1ccc(C2=C/C(=C/c3cccnc3)C(=O)O2)cc1 | 126
Cc1ccc(OCC(=O)OCc2c(C)noc2C)cc1C | 123
CCOc1ccc(NC(=O)COc2ccc3c(c2)OCO3)cc1 | 103
O=C(COC(=O)c1ccccc1Br)Nc1ccccc1F | 107
